Assay results published in PubChem BioAssay (EPA / NIEHS).
The source made the active and inactive calls. The calls were made as follows: active = hit-call score of the fitted dose curve at least 0.9, where 1 is the maximum; inactive = score below 0.9.

biological target: Transcriptional activator Myb (Homo sapiens) (UniProt P10242); test: ATG_Myb_CIS: Attagene CIS-FACTORIAL HepG2 Assay for human Myeloblastosis (Myb) Proto-Oncogene Transcription Factor (AID 2282986); settings: HepG2 Attagene CIS-FACTORIAL Myb reporter transcription; actives raise or lower the signal
Sequence (P10242 whole entry, looked up): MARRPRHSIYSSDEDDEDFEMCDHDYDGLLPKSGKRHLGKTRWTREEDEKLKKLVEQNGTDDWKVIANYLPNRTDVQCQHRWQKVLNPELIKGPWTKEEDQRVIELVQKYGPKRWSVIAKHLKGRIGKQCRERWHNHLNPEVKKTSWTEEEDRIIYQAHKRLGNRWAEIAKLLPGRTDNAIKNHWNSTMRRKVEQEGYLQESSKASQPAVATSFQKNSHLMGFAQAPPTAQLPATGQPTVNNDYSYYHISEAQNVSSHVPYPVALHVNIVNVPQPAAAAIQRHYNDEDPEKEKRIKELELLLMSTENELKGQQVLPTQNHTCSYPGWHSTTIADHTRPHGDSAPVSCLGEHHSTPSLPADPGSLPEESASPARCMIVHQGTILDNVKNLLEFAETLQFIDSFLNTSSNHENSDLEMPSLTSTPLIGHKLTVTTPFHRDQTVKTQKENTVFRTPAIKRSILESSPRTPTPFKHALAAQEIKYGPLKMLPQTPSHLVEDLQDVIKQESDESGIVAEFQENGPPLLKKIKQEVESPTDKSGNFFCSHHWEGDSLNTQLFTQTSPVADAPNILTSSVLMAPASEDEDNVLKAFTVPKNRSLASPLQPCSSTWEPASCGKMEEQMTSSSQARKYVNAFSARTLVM
Method: ATG_CIS is a cell-based, multiplexed-readout assay that uses HepG2, a human liver cell line, with measurements taken at 24 hours after chemical dosing in a 24-well plate.ATG_Myb_CIS is one of 52 assay component(s) measured or calculated from the ATG_CIS assay. It is designed to make measurements of mRNA induction, a form of inducible reporter, as detected with fluorescence intensity signals by Reverse transcription polymerase chain reaction (RT-PCR) and Capillary electrophoresis technology.Data from the assay component ATG_Myb_CIS was analyzed into 1 assay endpoint. This assay endpoint, ATG_Myb_CIS, was analyzed with bidirectional fitting relative to DMSO as the negative control and baseline of activity. Using a type of inducible reporter, measures of mRNA for gain or loss-of-signal activity can be used to understand the reporter gene at the transcription factor-level as they relate to the gene MYB. Furthermore, this assay endpoint can be referred to as a primary readout, because this assay has produced multiple assay endpoints where this one serves a reporter gene function. To generalize the intended target to other relatable targets, this assay endpoint is annotated to the dna binding intended target family, where the subfamily is MYB proteins.
Human liver HepG2 cells are transiently transfected with multiple reporter transcription units (MRTUs) in 6-well plates using FuGene 6 reagent (Roche; 3 ml FuGene/1 mg DNA). The MRTU constructs are regulated by a cis-regulating element (promoter). […] A major difference between the CIS and TRANS system is that in CIS activities of endogenous TFs are measured, whereas the TRANS assay evaluates changes in activities of exogenous, chimeric NR-Gal4 proteins. […] At the end of 24 hour incubation, total RNA was isolated using TriZol reagent (Invitrogen). The isolated RNA is then reverse-transcribed using oligo(dT) primer and Mo-MLV reverse transcriptase (Invitrogen) with DNAse I (Ambion) treatment for 30 min. The one-tenth of the produced cDNA was amplified by PCR using Taq DNA polymerase (Invitrogen) and two reporter sequence-specific primers. The PCR products were fluorescently labeled by primer extension with 6-arboxyfluorescein (6-FAM) 5'-labeled reporter sequence-specific primer (2 min at 95 C, 20 s at 68 C and 10 min at 72 C) and these products were digested with 5U of HpaI (New England Biolabs) for 2h at 37 C. The fragments were purified using Qiaquick PCR columns (Qiagen), analyzed on an ABI 3130xL genetic analyzer (Applied Biosystems) with peak positions identified by using a set of X-rhodamine (ROX)-labeled MapMarker1000 molecular weight standards (BioVentures). The raw capillary electrophoresis data was processed using Attagraph software (Attagene).

**Q.** With CCCCCCCCC(CO)CCCCCC (stereo not given) as the compound, how does the outcome read?
**A.** inactive

**Q.** Which outcome does the source give for CCCC(C)C(=O)OCC (stereo not given) here?
**A.** inactive

**Q.** With CCCCCC[C@@H](O)C/C=C\CCCCCCCC(=O)OCC(O)CO (stereo not given in full) as the compound, how does the AC50 read?
**A.** 145 µM (active)

**Q.** With C=CCCCCCCCCO as the compound, how does the outcome read?
**A.** inactive

**Q.** Which outcome does the source give for C=CCCCCCCCCC=O here?
**A.** inactive

**Q.** With CCCCCCCOC(=O)c1ccc(O)cc1 as the compound, how does the outcome read?
**A.** inactive

**Q.** How did the outcome turn out when CCCCCCCO was run?
**A.** inactive

**Q.** With COC(=O)c1ccc(C(=O)OC)c(C(=O)OC)c1 as the compound, how does the outcome read?
**A.** inactive

**Q.** CC(=O)OCC=C(C)C was tested. Which outcome did it give?
**A.** inactive

**Q.** For CO[Si](CCCS)(OC)OC, which outcome is on record?
**A.** inactive

**Q.** Which outcome does the source give for C[N+](C)(C)CCCNS(=O)(=O)C(F)(F)C(F)(F)C(F)(F)C(F)(F)C(F)(F)C(F)(F)C(F)(F)C(F)(F)F here?
**A.** inactive

**Q.** C=CC(C)(CCC=C(C)C)OC(=O)C=Cc1ccccc1 (stereo not given) was tested. Which outcome did it give?
**A.** inactive

**Q.** With Nc1ccc(Cl)c(N)c1 as the compound, how does the outcome read?
**A.** inactive

**Q.** CCc1cccc(C)c1N was tested. Which outcome did it give?
**A.** inactive

**Q.** Which outcome does the source give for C1CNCCN1 here?
**A.** inactive

**Q.** How did the outcome turn out when C=C(C)C1CC=C(C)C(OC(C)=O)C1 (stereo not given) was run?
**A.** inactive

**Q.** Which outcome does the source give for CC(C)CC(=O)OCc1ccccc1 here?
**A.** inactive

**Q.** C1CCSC1 was tested. Which outcome did it give?
**A.** inactive

**Q.** How did the outcome turn out when Cc1noc(NS(=O)(=O)c2ccc(N)cc2)c1C was run?
**A.** inactive

**Q.** With CCC1(C)C(=O)N(Cl)C(=O)N1Cl (stereo not given) as the compound, how does the outcome read?
**A.** inactive

**Q.** How did the outcome turn out when c1ccc(-c2nc3ccccc3[nH]2)cc1 was run?
**A.** inactive

**Q.** How did the outcome turn out when CC(C)(C)NC(=O)[C@H]1CC[C@H]2[C@@H]3CC[C@H]4NC(=O)C=C[C@]4(C)[C@H]3CC[C@]12C was run?
**A.** inactive

**Q.** With CCCc1ccc(O)c(OC)c1 as the compound, how does the outcome read?
**A.** inactive

**Q.** For CC1=NN(c2ccc(S(=O)(=O)O)cc2)C(=O)C1N=Nc1ccccc1 (stereo not given), which outcome is on record?
**A.** inactive

**Q.** For CC1(C)CC(O)CC(C)(C)N1[O], which outcome is on record?
**A.** inactive

**Q.** With C=CC(=O)OCCCCCCOC(=O)C=C as the compound, how does the outcome read?
**A.** inactive

**Q.** How did the outcome turn out when COc1cc(C)ccc1O was run?
**A.** inactive

**Q.** How did the outcome turn out when Cn1cccc1 was run?
**A.** inactive

**Q.** For COC(=O)CC(C)CCC=C(C)C (stereo not given), which outcome is on record?
**A.** inactive

**Q.** Nc1ccnc(=O)[nH]1 was tested. Which outcome did it give?
**A.** inactive

**Q.** With CCC(C)C(=O)OC (stereo not given) as the compound, how does the outcome read?
**A.** inactive

**Q.** O=C(OCc1ccccc1)c1ccc(O)cc1 was tested. Which outcome did it give?
**A.** inactive

**Q.** How did the outcome turn out when CCCCCC(=O)OCC was run?
**A.** inactive

**Q.** For CCCCCC1=CCCC1=O, which outcome is on record?
**A.** inactive

**Q.** For CCCC(CC)c1ccccc1 (stereo not given), which outcome is on record?
**A.** inactive

**Q.** Cc1c[nH]c(=O)[nH]c1=O was tested. Which outcome did it give?
**A.** inactive

**Q.** How did the outcome turn out when Oc1ccc(/C=C/c2cc(O)cc(O)c2)cc1 was run?
**A.** inactive

**Q.** How did the outcome turn out when CC(=O)OCc1ccccc1 was run?
**A.** inactive

**Q.** How did the outcome turn out when CC(C)(C)N was run?
**A.** inactive

**Q.** With Cc1cc(C)c(C=O)c(C)c1 as the compound, how does the outcome read?
**A.** inactive
